Test results reported in PubChem BioAssay AID1159524 (National Center for Advancing Translational Sciences (NCATS), 2015).
Among all 410,000 compounds or so, about 5,100 (1.2%) were called active. Roughly 8% stayed inconclusive and do not appear here. The call rests on the fitted dose curve; tested in HEK293T cells. This excerpt belongs to a sample that is enriched for actives.

Experiment: High Throughput Screening for Foot and Mouth Disease Virus Antivirals; further: read-out not given here; nearly all actives have a fitted effect of over 45% in size
Details: FMDV antiviral cell-based qHTS; series mostly up to 57.9 µM; activity change, negative = inhibition: at the top concentration
On the % scale 0 is the no-effect control and ±100 the full control effect; potency means the concentration at half of the fitted maximal effect.

Compound	activity change, negative = inhibition	Potency
Cc1ccc(-c2nc(C#N)c(NCCCn3ccnc3)o2)cc1	57.1% (inactive)	–
COc1cc(=O)n2c(c1C(=O)NC(C)c1ccco1)CCN(C(=O)c1cn3ccc(C)cc3n1)CC2 (stereo not given)	12.5% (inactive)	–
COCCCNC(=O)c1ccc(-c2c(C)noc2C)c2ccoc12	27.2% (inactive)	–
CN(C)S(=O)(=O)c1ccc(NC(=O)COC(=O)c2n[nH]c3ccccc23)cc1	–	22.4 µM (active)
COCCn1c(CN2CCC(Cc3ccccc3)CC2)nc2c1c(=O)n(C)c(=O)n2C	–	15.8 µM (active)
COc1ccccc1N1CCN(c2ncnc3sc(C)c(-c4ccccc4)c23)CC1	–	20 µM (active)
CCCc1nc2scc(-c3ccc(C)cc3)c2c(=O)n1N	-16.7% (inactive)	–
O=C(O)CCn1cc(C=C2C(=O)NC(=S)NC2=O)c(-c2cccc(Br)c2)n1	3.84% (inactive)	–
CN(Cc1ccco1)c1ncncc1-c1ccoc1	-19.8% (inactive)	–
CCOc1cc(C(=O)Nc2nnc3n2CCS3)cc(OCC)c1OCC	4.52% (inactive)	–
O=c1c(CCc2ccccc2)nc2cnc(N3CCNCC3)nc2n1Cc1cccs1	-1.48% (inactive)	–
Cc1cc(C)c2oc(C(=O)Nc3ccc(S(=O)(=O)N4CCCCCC4)cc3)cc(=O)c2c1	-5.36% (inactive)	–
COc1cc2nc(NCC(C)c3ccccc3)n3nc(-c4ccccc4)nc3c2cc1OC (stereo not given)	-29.4% (inactive)	–
COCCn1c(=O)c(-c2cccs2)nc2cncnc21	-16.5% (inactive)	–
OCCN1CCN(c2ncnc3c2ncn3[C@H]2CN(Cc3ccco3)C[C@@H](CO)O2)CC1	-21.6% (inactive)	–
Cc1sc2nc(-c3ccccc3F)oc(=O)c2c1C	9.65% (inactive)	–
COc1ccccc1C(=O)N[C@@H]1c2ccccc2C2(CCN(C(=O)c3csnn3)CC2)[C@H]1OC	-1.64% (inactive)	–
COc1ccccc1-c1cc(C(F)(F)F)nc(S(=O)(=O)CCCC(=O)Nc2cc(C)ccc2O)n1	-17.4% (inactive)	–
Fc1ccc(OCc2nn3c(Cn4nnc5ccccc54)nnc3s2)cc1	-6.75% (inactive)	–
CCC(=O)N1c2ccccc2CC1C(=O)N1CCN(c2cccc(OC)c2)CC1 (stereo not given)	-4.67% (inactive)	–
CCOc1ccc(OCC)c(Nc2nc3ccccc3n3nnnc23)c1	-21% (inactive)	–
CC(C)(c1ccc(OC[C@@H]2CO2)cc1)c1ccc(OC[C@H]2CO2)cc1	-6.2% (inactive)	–
CC(C)c1nccn1S(=O)(=O)c1cc([N+](=O)[O-])ccc1Cl	-7.03% (inactive)	–
COc1ccc(-c2cc(C(=O)Nc3sc4c(c3C(N)=O)CCCC4)no2)cc1	9.76% (inactive)	–

Compound	activity change, negative = inhibition	Potency
COc1ccc(C2=Nn3c(nnc3-c3ccccc3OC)SC2)cc1OC1CCCC1	–	14.1 µM (active)
Cc1ccnc(NS(=O)(=O)c2ccc(NC(=O)c3ccc(S(=O)(=O)N(C)C)cc3)cc2)n1	-8.59% (inactive)	–
c1ccc2c(Nc3ccncc3)nc(-c3ccoc3)nc2c1	2.01% (inactive)	–
Cc1cccc(NC(=O)Cn2cc(S(=O)(=O)Cc3ccccc3Cl)c3ccccc32)c1	-1.97% (inactive)	–
Cc1cccc(-n2ncc(C(=O)N3CCN(c4ccc(Cl)cc4)CC3)c2C2CCN(C(=O)OC(C)(C)C)CC2)c1	-12.8% (inactive)	–
CSc1ncnc2c1ncn2CC(=O)C1CCC2C3CCC4=CC(=O)CCC4(C)C3CCC12C (stereo not given)	–	11.2 µM (active)
CC(C)C(N)C(=O)OCCOCn1cnc2c(=O)[nH]c(N)nc21 (stereo not given)	33.8% (inactive)	–
CCOC(=O)CCP(=O)(O)C(O)(c1ccccc1)c1ccccc1	-8.31% (inactive)	–
C/C=C(\C)C(=O)OC1C(OC(=O)C2(C)OC2C)c2cc3ccc(=O)oc3cc2OC1(C)C (stereo not given)	0% (inactive)	–
COc1ccc(C2CC(=O)N(Cc3ccccc3C)c3c2c(C)nn3-c2nc(C)cc(C)n2)c(OC)c1 (stereo not given)	-17.6% (inactive)	–
Cc1occc1C(=O)Nc1cccc(S(=O)(=O)N2CCOCC2)c1	15.8% (inactive)	–
Cc1cccc(NC(=O)c2nc(S(=O)(=O)Cc3ccccc3)ncc2Cl)c1	–	10 µM (active)
CCOC(=O)C1CCCN(C(=O)c2cncc(Br)c2)C1 (stereo not given)	-6.75% (inactive)	–
CCC1(C2CCN(Cc3cccnc3)CC2)NC(=O)N(CC2COc3ccccc3O2)C1=O (stereo not given)	-16.1% (inactive)	–
N#Cc1cccc(NC(=O)COC(=O)c2ccccc2C(=O)c2ccc(Cl)c([N+](=O)[O-])c2)c1	–	28.2 µM (active)
COC(=O)c1ccc(NC(=O)CCc2c(C)nn(-c3ccc(N4CCCC4)nn3)c2C)cc1	8.9% (inactive)	–
C#CCOc1ccccc1/C=C1/C(=O)ON=C1C	–	39.8 µM (active)
CNc1ccc(-c2nc(-c3ccccc3C)no2)cc1[N+](=O)[O-]	67.5% (inactive)	–
O=C(CSc1ncc(CO)n1Cc1ccc(F)cc1)NCc1ccco1	-18.2% (inactive)	–
COc1cn(CC(=O)Nc2cccc(C)c2C)c(CN2CCCCC2)cc1=O	-2.87% (inactive)	–
COc1ccccc1C(=O)OCC(=O)NCCNC(=O)COC(=O)c1ccccc1OC	-9.67% (inactive)	–
CCCCn1c(SCc2ncc(-c3ccccc3)o2)nc2cc(S(N)(=O)=O)ccc21	–	28.2 µM (active)
Oc1ccc(-c2c(-c3ccccc3)nn3c(C(F)(F)F)cc(C(F)(F)F)nc23)cc1	-10.1% (inactive)	–
CNc1ncnc2ccc(-c3cccc(NS(C)(=O)=O)c3)cc12	-18.8% (inactive)	–

Compound	activity change, negative = inhibition	Potency
Cc1ccc(Nc2c3c(nc4ccccc24)CCC3)cc1	–	17.8 µM (active)
Cc1cc(NC(=O)CSc2ncc(C(=O)Nc3ccc(Cl)cc3)c(=O)n2C)no1	5.26% (inactive)	–
CCC1CCCCN1S(=O)(=O)c1ccc(NC(=O)c2cc(=O)c3ccccc3o2)cc1 (stereo not given)	–	20 µM (active)
C=CCN1C(=O)NC(=O)/C(=C/c2ccc(OCC(=O)Nc3ccc(C)cc3)cc2)C1=O	17% (inactive)	–
c1ccc2c(c1)[I+]c1ccccc1-2	-35.5% [at 97.4 µM] (inactive)	–
CC1(C)OC2CC3C4CCC5=CC(=O)CCC5(C)C4(F)C(O)CC3(C)[C@]2(C(=O)CCl)O1 (stereo not given in full)	–	inactive
O=S(=O)(c1cccc(-c2nnc3n2CCCCC3)c1)N1CCOCC1	30.2% (inactive)	–
Cn1cc(-c2nc3cnc(N4CCNCC4)nc3n(CCC#N)c2=O)c2ccccc21	-2.62% (inactive)	–
CC(C)(C)n1ncc2c(=O)n(Cc3ccc(Cl)cc3)cnc21	–	25.1 µM (active)
COc1ccc(C(CCN(Cc2ccc(OC)c(OC)c2)C(=O)CCl)c2ccccc2)cc1 (stereo not given)	–	31.6 µM (active)
Cc1ccc(-c2ccc(C(=O)N3CCc4nnc(CNC(=O)c5ccccc5)n4CC3)cc2)cc1	9.83% (inactive)	–
CCOC(=O)C(=O)C1C(=O)Nc2ccccc21 (stereo not given)	-14.8% (inactive)	–
Cc1ccc2nc(-c3ccc(C)c(NC(=O)Cc4ccccc4)c3)oc2c1	-20.8% (inactive)	–
O=C(COc1nc2ccccc2nc1N1CCOCC1)NCC(F)(F)F	-17.8% (inactive)	–
COc1ccc(CNC(=O)c2c(C)cc(=O)oc2C)cc1OC	-29.7% (inactive)	–
Cc1cc(-c2n[nH]c(=S)n2/N=C/C(Br)=C/c2ccccc2)n[nH]1	–	35.5 µM (active)
COc1ccc(CC(=O)Nc2nnc3n2CCS3)cc1OC	-3.67% (inactive)	–
CCOC(=O)c1c(SCC(=O)Nc2cccc(C)c2C)nc(=O)[nH]c1C	-12.3% (inactive)	–
CCOc1ccc(N/C=C/C(=O)c2ccccc2)cc1	–	10 µM (active)
COc1ccc(OC)c(-c2csc(-c3c(N)c(C(=O)c4ccccc4)n4ccccc34)n2)c1	0% (inactive)	–
c1cncc(-c2nc(N3CCNCC3)c3ccccc3n2)c1	-4.3% (inactive)	–
Cc1nc2cnc(N3CCN(C)CC3)nc2n(CCC#N)c1=O	-6.36% (inactive)	–
